# Data taken from PubChem BioAssay (NCI).
# This is part of a sample that, as a whole, favours compounds with a hit. Of some 83,000 tested, about 20% had one in any assay.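 Single-dose data. Exposure time 48 hours. Values below 10 considered active.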 Unmarked numbers belong to inactive results. Activity calls are given as the source filed them.
# Columns and labels:
# Assay in all cases: NCI-60 one-dose screen, 48 h (100 = growth as untreated, 0 = no growth, -100 = all killed)
# Details in all cases: 10 µM unless noted
# NCI-H23 lung = system: NCI-H23 lung
# NCI-H226 lung = system: NCI-H226 lung
# NCI-H322M lung = system: NCI-H322M lung
# HOP-62 NSCLC = system: HOP-62 NSCLC
# NCI-H460 lung = system: NCI-H460 lung
# NCI-H522 lung = system: NCI-H522 lung
# A549/ATCC NSCLC = system: A549/ATCC NSCLC
# 786-0 renal = system: 786-0 renal
# COLO 205 colon = system: COLO 205 colon
# DU-145 prostate = system: DU-145 prostate
# K-562 leukemia = system: K-562 leukemia
# MDA-MB-231 breast = system: MDA-MB-231 breast
# SF-268 CNS = system: SF-268 CNS
# SF-295 CNS = system: SF-295 CNS
# SF-539 CNS = system: SF-539 CNS
# UACC-257 melanoma = system: UACC-257 melanoma
# M14 melanoma = system: M14 melanoma
# HCT-15 colon = system: HCT-15 colon
# MALME-3M melanoma = system: MALME-3M melanoma
# RXF 393 renal = system: RXF 393 renal
SMILES,growth (NCI-H23 lung),growth (NCI-H226 lung),growth (NCI-H322M lung) [%],growth (HOP-62 NSCLC),growth (NCI-H460 lung),growth (NCI-H522 lung),growth (A549/ATCC NSCLC) [%],growth (786-0 renal),growth (COLO 205 colon) [%],growth (DU-145 prostate),growth (K-562 leukemia),growth (MDA-MB-231 breast),growth (SF-268 CNS) [%],growth (SF-295 CNS),growth (SF-539 CNS),growth (UACC-257 melanoma),growth (M14 melanoma),growth (HCT-15 colon),growth (MALME-3M melanoma) [%],growth (RXF 393 renal) [%]
COc1cc(/C=C/C(=O)c2c(-c3ccc(Cl)cc3)nc3sc(C)nn23)cc(OC)c1OC,84.3%,68.3%,87.5,98.8%,97.2%,-20.1% (active),83.8,81.4%,100,90.2%,31.1%,72.2%,88.6,76.2%,95.8%,81.9%,75.8%,60.2%,–,–
CCOC(=O)/C(=C/c1ccccc1)C(=O)c1ccccc1,82.4%,84.3%,84.2,74.9%,88.3%,67.6%,79.8,80.5%,95.4,50.3%,38.9%,81.4%,62,83%,84.4%,64.1%,66.1%,51.9%,–,–
Cc1c(C(N)=O)sc2c1c(=O)n(Cc1ccccc1)c1nnc(SCC(=O)Nc3ccc(Cl)cc3)n21,57.7%,9.97% (active),28.9,-6.06% (active),-12.3% (active),17.2%,20.7,-41.2% (active),50.7,39.5%,–,-6.85% (active),60.1,49.4%,–,35.3%,40.5%,82.5%,15.8,38
N#Cc1c2ccccc2c2n1-c1ccccc1OC(c1ccccc1)C2=O (centres undefined),22.6%,21.2%,81.5,32.6%,31.8%,-43.7% (active),10.4,31.7%,63.9,56.7%,13%,22.3%,30.1,16.3%,77.2%,53.3%,41.4%,13.8%,–,–
Cc1nn(-c2ccccc2)c2ncc3c(c12)C(=O)N(Cc1ccccc1)C3=O,63.9%,-14.2% (active),58.6,1.26% (active),4.79% (active),59.9%,13.9,-4.88% (active),32.9,98.9%,–,14.3%,81.3,1.19% (active),–,94.3%,68.7%,86.3%,72,68
COC(=O)CCC1=C(C)C(C)=N/C1=C\c1[nH]c(-c2ccc[nH]2)cc1OC,0.999% (active),20.7%,12.1,-3.16% (active),0.969% (active),-62.7% (active),11.1,10.1%,12.9,9.9% (active),-16.4% (active),-33.4% (active),25.3,-44.6% (active),-9.38% (active),-1.25% (active),9.58% (active),-2.64% (active),–,23.3
COc1cc(/C=C/C(=O)Nc2cccnc2Nc2cc(OC)c(OC)c(OC)c2)cc(OC)c1OC,93%,93.1%,115,106%,95.4%,87.6%,85.4,86.3%,113,105%,–,90.7%,105,92.8%,98.1%,93.4%,100%,97.3%,107,108
COC(=O)[C@]1(CCSC)N[C@H](c2cn(-c3ccccc3)nc2C)[C@@H]2C(=O)N(c3ccc(C)cc3)C(=O)[C@@H]21,100%,129%,104,99.5%,104%,89.6%,90.5,97.1%,113,103%,–,104%,98.2,97%,–,102%,96.6%,96.7%,99,133
COc1ccc2[nH]cc(/C=C3/C(=O)Nc4ccc(F)cc43)c2c1,75.8%,91.5%,94,105%,83.3%,81.5%,72.3,115%,97.7,95.3%,72.1%,87.6%,–,95.6%,99.4%,99.8%,98.2%,75.6%,–,91.5
